± gives the standard deviation of the averaged measurements. The full ranking holds about 25,000 sequences; the median of “ln(normalized median fluorescence intensity)” is about 8.6, and the highest 2% start at about 10. The sample as a whole holds a higher share of the highest values than the screen did.
What follows are sequences tested on PfAP2-EXP AP2 domain (GST-tagged) (assay: gcPBM binding intensity (ln(normalized median fluorescence intensity)); higher = stronger DNA binding).
In short: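 After 1 h on an Agilent 4 × 180k array of primer-extended double-stranded 36-bp intergenic genomic probes and negative controls, bound GST-tagged P. falciparum DNA-binding domains were detected with Alexa488 anti-GST antibody and scanned at 488 nm. The domains had been expressed in E. coli, and binding took place in 1× PBS with 1% milk, 0.2 mg/ml BSA, 0.5% salmon testes DNA and 0.03% Triton X-100. Binding intensity is the highest Masliner-normalised natural-log median intensity across replicate spots of either probe orientation.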

Sequence | gcPBM binding intensity (ln)
AATATACAAAATAAATAAAATATATATATATATATA [CACACA_negctrl_site216] | 10.2 ± 0.28
TTTTTTTTTATATTTAGTACATATATATTATTATAT [XGTACX_site3334] | 8.39 ± 0.31
GGATACGCTTTTGTACCACTCCCCCTTTTGGGAATA [CACACA_negctrl_site1363] | 8.88 ± 0.33
AGATAAAAAAAGTACACACACACATATATATATATA [CACACA_site3072] | 10.2 ± 0.26
GAACATACTCAAATAGCACACACATAAATAAAAATG [CACACA_site9283] | 8.89 ± 0.56
ATGTGTGTATACATCAATTATATATATATTATGTAT [GTGCAC_negctrl_site720] | 8.6 ± 0.33
TTTTTATATGTTAAGTGTACGTTTACATTTTATACT [XGTACX_site3485] | 8.63 ± 0.36
TATTTTAACTTCTCATGTACATATATTATGTCTATA [XGTACX_site249] | 9.01 ± 0.39
TTTATAAAAATGAACACACACATATATATATATATA [CACACA_site3493] | 10.4 ± 0.3
AAATAAATAAATATACGTACATATATATAATATATA [XGTACX_site5124] | 8.52 ± 0.15
TAAAAAAATAAATATACACACATATATATATATATA [CACACA_site1089] | 10.2 ± 0.29
TATATAAACATATAAACATGCAATATATATATGTTA [TGCATGCA_site765] | 8.43 ± 0.2
CACAGTGATATAAAAACACACATGAATTCTAATTTC [CACACA_site6884] | 8.3 ± 0.21
TTTTTTTATTAATGTAGTACAATATAATGTTATATT [XGTACX_site2295] | 8.54 ± 0.29
ATATATATATTTGTATGTACATATATATATTCGTAT [XGTACX_site1640] | 9.23 ± 0.29
AATAATATCATTTAGACACACACTCTTACAATATGT [CACACA_site8832] | 8.61 ± 0.45
TCTTACGGATTCATTGTGCACATATATATATATATA [GTGCAC_site9896] | 10.2 ± 0.45
AATACTATTATTATTGCACACTTATTATCCCTCGGA [CACACA_site4262] | 8.65 ± 0.28
TAAATATATATATACACACACATACACAAAAAAAAA [CACACA_site3580] | 8.73 ± 0.42
ATCTAAACCTTTTGAGCACACATATATATATATATA [CACACA_site8526] | 9.86 ± 0.7

Sequence | gcPBM binding intensity (ln)
ATCTTTTCATATTGCTGTACAAATTATTTTCATTCG [XGTACX_site492] | 9.05 ± 0.45
TATATATACATATACACACATACGTACATACATATA [CACACA_site3585] | 8.75 ± 0.31
AATAATATATTTAGGGGTACATAATAATATATTTTA [XGTACX_site8366] | 8.81 ± 0.6
AAATGTACAGGACGCACACACATATTTATATTTATA [CACACA_site7689] | 8.55 ± 0.33
CATACCTTTTAATGTACACACATTTCTTTTTTGTTA [CACACA_site892] | 8.88 ± 0.28
TTTTTTTTTTTTTTTTTTTTCATTCAATTATATTTA [CACACA_negctrl_site712] | 8.04 ± 0.33
TATGTACAAATATGTACACACACACCGATATATATA [CACACA_site4487] | 8.76 ± 0.18
GGAATATATATACATACACACATATATATATATATA [CACACA_site1666] | 10.1 ± 0.33
ATATATTTTTTAAATTTAAAAATTATAAAATTTATA [TGCATGCA_negctrl_site36] | 8.16 ± 0.45
CATAATATATATTGAGCATGCTACTATTGTTAGAAA [TGCATGCA_site740] | 9 ± 0.31
AATATATATTTGTGTACACATTATATATATATATAT [CACACA_site6103] | 10 ± 0.35
TTTTAAAAAGATCATTAAAAAAAAAAAAAGAACAAA [CACACA_negctrl_site528] | 8.53 ± 0.41
TATATGAAGCTATAGACACACATATAAAAATATAAT [CACACA_site4850] | 8.64 ± 0.47
TAAGTTCCCTTTGAATGTACATATAATGAAAAGAAA [XGTACX_site826] | 8.76 ± 0.37
AATCAATAAATAAAAACATGCATATATATATATATA [TGCATGCA_site438] | 10.3 ± 0.47
ATGCATATAATTATATGTACATATAAGAAATATATA [XGTACX_site517] | 8.71 ± 0.37
AAAAAAAAAAAAGAAACACACACATATATATATATA [CACACA_site8525] | 10.1 ± 0.31
AGAAATAAGAAATATACACACATATATATATATATA [CACACA_site2808] | 10.2 ± 0.18
ATACATACATACATACGTACATATGTATATATATAT [XGTACX_site8498] | 9.7 ± 0.19
TATACACATATATAAACACACAAAAAAAAAAAAAAA [CACACA_site7041] | 8.19 ± 0.63

Sequence | gcPBM binding intensity (ln)
TTTTATATATTATATACACACATATATATATATATA [CACACA_site2999] | 10.2 ± 0.32
TTATAAGATTTATGTACACACATATACTCACCTCTA [CACACA_site729] | 8.51 ± 0.25
CATAAACTTTATAACACACACTTATAAATATAAATA [CACACA_site6646] | 8.41 ± 0.4
TACATACACGGACACACACACATATATATATATATA [CACACA_site5883] | 10.2 ± 0.36
TACAATTCGTAATACACACACATATAAATAAATATT [CACACA_site7720] | 8.44 ± 0.38
ATTTTATTTTCTCACACACACATATATATATATATA [CACACA_site5781] | 10.4 ± 0.4
TGTGTATATTATATGTGTACATATCAATGTTTATAT [XGTACX_site1885] | 8.61 ± 0.26
TAGTACACACAAAATACATGCGGGGTTTAATATTTA [TGCATGCA_site576] | 8.78 ± 0.45
TAGCCATTTTTATATTGTACTTATATAATCACATTT [XGTACX_site4407] | 8.72 ± 0.4
TTTTGTTTGTTCGTGACTACATTATGTTGTAAATAC [CACACA_negctrl_site604] | 8.78 ± 0.38
TTCCCCCCCAGACACACACACACATACATACCACAT [CACACA_site2305] | 10.5 ± 0.24
AAACCTTTAGAAAATCGTACAAAACATAACCACCTA [XGTACX_site1098] | 8.81 ± 0.61
ATTTGTTACGGACATGCATGCGAATCAGGGTATATA [TGCATGCA_site154] | 10.1 ± 0.28
AAAAAAAAAAAAAAAACACACATACACCCCCACCCA [CACACA_site9117] | 10.4 ± 0.3
TAAAATTTTTTTGTTTGTACATATATATATATAATA [XGTACX_site5609] | 8.72 ± 0.52
AAAAAAAAAAAAAAAACACACAAACATCAAATTACT [CACACA_site6950] | 8.69 ± 0.24
TACACAAGCAGACACACACACATATATATATATATA [CACACA_site1270] | 10.1 ± 0.53
TCGAACATTAACATAACACACATATATATATATATA [CACACA_site2900] | 10.2 ± 0.32

Source: the supplement of paper PMC11417369
